# The full list was thinned out, with hits kept by preference.
# CtBP-E1A blk = blocks the CtBP interaction with E1A; AlphaScreen GST-E1A/His-CtBP binding, 1536-well; hits give low values; AID 651724; actives 0.49% (n = 340,000); activity change, % (concentration not given with the values)
#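 AlphaScreen with 125 nM GST-E1A and 125 nM His-CtBP (5X stocks) in Tris pH 8.0, 300 mM NaCl, BSA, Tween 20, TCEP. Compounds preincubated 2 h at 37 deg C, then glutathione donor/nickel acceptor beads added for 1 h at 37 deg C in dark.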
# L3MBTL1 block = blocks human L3MBTL1; Q9Y468; AlphaScreen L3MBTL1–H3K9me1 peptide binding; Potency, µM (titrated, usually from 57.1 µM), without a hit: top-dose activity, negative = inhibition, usual class: inhibitors; actives 0.66% (n = 230,000); AID 485360; active = well fitted inhibition curve with a large enough effect; inconclusive = small, poorly fitted or top-dose-only effect; inactive = no such curve, though single readings can be large or run the other way; also: potency is read from the fitted curve at half-maximal effect; nearly all actives have a fitted effect of over 60% in size
#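 AlphaScreen assay: L3MBTL1 (50 nM final) was preincubated 30 min at room temperature with biotinylated H3(1-15)K9me1 peptide (75 nM final), then 30 min with library compounds; streptavidin donor and nickel chelate acceptor beads (10 ug/mL final) added, 30 min dark.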
# Six1-Eya2 blk = inhibitors of human Six1/Eya2 interaction; Q15475+O00167; AlphaScreen GST-Six1/His-Eya2 binding, biochemical; hits give low values; activity change, % (concentration not given with the values); actives 0.56% (n = 360,000); AID 651725
#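 AlphaScreen with GST-Six1 and His-Eya2 (5X mix: 250 nM and 500 nM), glutathione donor and nickel acceptor beads; buffer 50 mM Tris pH 8.0, 300 mM NaCl, 1 mM TCEP; 1 h at 37 C in the dark.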
# KDM4E inh = JMJD2E (human) inhibition; B2RXH2; JMJD2E catalytic domain, FDH-coupled NADH fluorescence (FDH is formaldehyde dehydrogenase); Potency, µM (series often up to 57.1 µM), without a hit: top-dose activity change, negative = inhibition, usual class: inhibitors; actives 1.6% (n = 230,000); active = well fitted inhibition curve with a large enough effect, not every such curve was filed as active; inconclusive = small, poorly fitted or top-dose-only effect, or another doubt; inactive = no such curve, though single readings can be large or run the other way;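 also: potency is read from the fitted curve at half-maximal effect; 0% = wells with enzyme and -100% = buffer wells without enzyme; nearly all actives have a fitted effect of over 50% in size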
# Target sequence (B2RXH2 1-337 limits assumed): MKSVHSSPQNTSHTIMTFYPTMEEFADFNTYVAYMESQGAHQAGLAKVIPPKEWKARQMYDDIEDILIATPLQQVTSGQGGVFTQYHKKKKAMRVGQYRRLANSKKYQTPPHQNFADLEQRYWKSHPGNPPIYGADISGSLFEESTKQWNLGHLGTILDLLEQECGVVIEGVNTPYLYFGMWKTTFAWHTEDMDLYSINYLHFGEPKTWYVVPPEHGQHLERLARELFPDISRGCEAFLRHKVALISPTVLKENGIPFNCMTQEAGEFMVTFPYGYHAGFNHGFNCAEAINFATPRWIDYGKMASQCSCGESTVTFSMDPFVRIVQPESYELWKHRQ
# Numbers without * were called inactive; ? = inconclusive; · = no result given; ! = a repeat was not active; [ ] = another dose, or the depositor's remark. Rule as the data show it, unless noted: active = activity change below about -65%; inconclusive = mostly about -30% to -63%; inactive = weaker than that. Unless noted, % is scaled to controls: 0 for no effect and ±100 for the full control effect.
SMILES,CtBP-E1A blk,L3MBTL1 block,Six1-Eya2 blk,KDM4E inh
CCCNC(=O)C1CCN(S(=O)(=O)c2ccc3nc4c(c(C(=O)O)c3c2)CCCCC4)CC1,4,12%,-7,-3%
CC(C)c1ccc(/C=C2\SC(=O)N(CC(=O)NC3CCS(=O)(=O)C3)C2=O)cc1 (stereo not drawn),·,·,1,·
c1ccc(Nc2ccccc2Nc2ccccn2)nc1,-2,-9%,-6,-16%
COc1cccc(N=Nc2c(N)[nH]n3c(=O)c4c(nc23)CCCC4)c1,-16,-6%,-71*,-4%
CCOc1ccc(-n2c(=O)c3sccc3n(CC(=O)NCCc3ccc(OC)c(OC)c3)c2=O)cc1,·,·,4,10%
N[C@H](C(=O)O)c1cc(O)cc(O)c1,·,·,·,16µM*!
COc1ccccc1NC(=O)CNC(=O)Cn1cnc2sc(C)c(C)c2c1=O,0,·,3,·
C/C(=N\NC(=O)c1cc(-c2cccnc2)nc2ccccc12)c1ccc(O)cc1O,-2,-2%,-74*,1%
Cc1nn(-c2ccccc2)c2c1C(c1ccco1)C(C#N)=C(N)O2 (stereo not drawn),-21,-30%,-4,14µM*
CCN(CC)c1ccc2c(-c3ccc(S(=O)(=O)O)cc3S(=O)(=O)[O-])c3ccc(=[N+](CC)CC)cc-3oc2c1,?,·,-67*,·
C=CCN1CC2(c3ccccc3)CN(CC=C)CC(c3ccccc3)(C1)C2=O,2,-5%,-2,-3%
COc1cc(C=NO)nc(-c2ccccn2)c1,3,·,-92*,·
CC(=NNC(=S)Nc1cccc(Cl)c1)c1ccccn1,-96*,·,-91*,·
Cc1ccc(CN(C(=O)c2csnn2)C(C(=O)NC2CCCC2)c2ccco2)cc1 (stereo not drawn),3,·,11,·
O=C(O)c1ccccc1NS(=O)(=O)c1ccc(NN=Cc2ccccc2F)c([N+](=O)[O-])c1,-23,-21%,-17,·
Cc1ccc(C(=O)Nc2nc(-c3ccccn3)cs2)o1,?,?,-93*,?
N#Cc1ccsc1NC(=O)c1ccccn1,?,-24%,-67*,?
NC(c1csc(Nc2cc(NCc3ccco3)ncn2)n1)c1ccccc1Cl (stereo not drawn),-80*,·,?,·
COC(=O)c1cc2nc(-c3ccc(OC)c(OC)c3)cc(C(F)(F)F)n2n1,-13,-1%,-10,9%
COc1ccc(/C=C2/CCCC(C(=O)C(F)(F)F)=C2O)cc1OC,·,4%,-2,?
Nc1cc(C(=O)O)c(N)c2c1C(=O)c1ccccc1C2=O,-92*,·,-80*,?
CC1=NN(c2cccc(C(=O)O)c2)C(=O)/C1=C\C=C\c1ccco1,3,3.2µM*,?,9%
Cc1cc(-c2n[nH]c(=S)n2/N=C/c2cc([N+](=O)[O-])ccc2Cl)n[nH]1,-81*,-4%,-80*,-10%
O=C1c2ccccc2NC(c2cccc(F)c2)N1Cc1ccco1 (stereo not drawn),-10,4.5µM*,-10,?
CC(=O)Oc1cc(-c2coc3cc(OC(C)=O)c(OC(C)=O)c(OC(C)=O)c3c2=O)cc(OC(C)=O)c1OC(C)=O,·,·,·,3.2µM*
SMILES,CtBP-E1A blk,L3MBTL1 block,Six1-Eya2 blk,KDM4E inh
O=C(N/N=C/c1ccncc1)c1cccc(S(=O)(=O)Nc2ccc(Cl)cc2)c1,0,·,-4,3.5µM*
Cc1sc2ncnc(N/N=C/c3ccccc3O)c2c1C,-88*,?,-86*,25µM*
O=C(Nc1ccc(Cl)cc1)N[C@@H]1CC[C@H](CCNS(=O)(=O)c2ccccc2F)O[C@@H]1CO,-13,·,6,·
CC(NC(=O)CN1C(=O)NC2(CCCC2)C1=O)c1ccc2ccccc2c1 (stereo not drawn),·,8%,-1,·
CCc1ccc(OCC(=O)NC(C)C)cc1,11,2%,3,6%
CN(C(=O)CSc1nc(C2CC2)n(-c2ccccc2)n1)C1CCS(=O)(=O)C1 (stereo not drawn),-11,5%,9,·
CC1=CC2=C(OC1N(C)C)c1cccc3cccc(c13)C2=O (stereo not drawn),-9,·,-7,20µM*
C[C@H]1Cc2c(-c3ccccc3)nc3c(c2CO1)CN(C(=O)c1cccnc1)CC3,·,·,·,6%[11.4 µM]
Cc1nnc(N/N=C/c2ccco2)n1N,?,·,?,28µM*
CCOc1ccc(NC(=O)CCC(=O)NNC(=O)c2cccc([N+](=O)[O-])c2)cc1,-2,6%,0,·
O=C1OC2(c3ccccc31)c1cc(I)c(O)c(I)c1Oc1c2cc(I)c(O)c1I,·,3.2µM*,·,·
O=c1cc(-c2ccc(O)c(O)c2)oc2cc(O[C@@H]3O[C@H](CO)[C@@H](O)[C@H](O)[C@H]3O)cc(O)c12,-10,4µM*,?,·
CC(=C/c1ccccc1)/C=N/NC(=O)c1ccc2nc[nH]c2c1,6,-7%,4,4%
COC(=O)c1ccc(C)c(NC(=O)c2nn(C)c(=O)c3ccccc23)c1,2,6%,0,5%
O=C(Nc1c(Cl)cccc1Cl)Oc1cccc2cccnc12,-94*,·,-90*,·
CCC(=O)NC(c1ccco1)c1cc(Br)c2cccnc2c1O (stereo not drawn),·,-22%,·,·
Nc1c(S(=O)(=O)c2cccs2)c2nc3ccccc3nc2n1CCc1ccccc1,·,18%,·,?
Cc1ccc2c(C)cc(=S)[nH]c2c1,·,4%,-5,0%
Oc1ccc(-c2csc(-c3cccnc3)n2)cc1O,-13,·,-9,14µM*
CN=c1nc(-c2ccccc2)n(-c2ccccc2)s1,1,2%,-4,3.2µM*
C[C@@H]1O[C@@H](O[C@H]2[C@H](O)[C@@H](O)[C@H](Oc3c(-c4ccc(O)c(O)c4)oc4cc(O)cc(O)c4c3=O)O[C@@H]2CO)[C@H](O)[C@H](O)[C@H]1O,-8,?,-9,·
O=C(COc1ccccc1)NCC(=O)N/N=C/c1ccc(O)cc1O,-91*,·,-80*,14µM*
COc1ccc(/C=N/NC(=O)CNC(=O)COc2ccccc2)cc1,2,-3%,3,0%
Cc1ccc(NC(=O)CC2S/C(=N/N=C3/NC(=O)CS3)NC2=O)cc1 (stereo not drawn),-23,?,-75*,39%
COc1cccc(N=Nc2ccc(O)c3ncccc23)c1,-96*,·,-70*,·
COc1ccc(CCn2c(C)cc(C(=O)CN3C(=O)C(=O)N(C4CCCC4)C3=O)c2C)cc1OC,-7,-4%,-13,·
CC(C)C[C@@H](CC(=O)N[C@H](CC(=O)N[C@@H]1CCCC[C@H]1C(=O)N[C@H](CC(=O)N[C@@H](CCC(=O)O)CC(=O)O)Cc1c[nH]c2ccccc12)C(C)C)NC(=O)[C@@H]1CNCC[C@H]1N,·,·,·,-10%
O=C(c1cccc(Cl)c1)N1CCC2CC1c1cc(N3CCOCC3)ccc12 (stereo not drawn),-2,·,-17,·
COc1ccc(/C=N\NC(=S)SCN2C(=O)C3CCC(C)(C2=O)C3(C)C)cc1 (stereo not drawn),-13,·,-9,·
CCC/C=C(\CCC)C(NC(=O)c1ccccc1)c1ccccc1 (stereo not drawn),·,·,·,7%
